Screening data deposited in PubChem by National Center for Advancing Translational Sciences (NCATS).
This is a sample that favours compounds with a hit; in the whole collection about 19% have one here.
Pf growth 96h: Primary qHTS for delayed death inhibitors of the malarial parasite plastid, 96 hour incubation; P. falciparum luciferase reporter growth, 96 h; hit rate 6.9% among 320,000; AID 504834, 2011; Potency, µM (series often up to 28.7 µM), inactives show at the highest dose activity change, negative = inhibition, hits mostly inhibitors; further: potency means the concentration at half of the fitted maximal effect; on the % scale 0 is the no-effect control and ±100 the full control effect
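Cell-based qHTS: luciferase-tagged P. falciparum in erythrocytes (2% hematocrit, 0.05% parasitemia final) incubated with compounds for 96 hours, 37 C, 5% CO2; luciferase detection reagent then added and luminescence measured.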
Pf growth 48h: Primary qHTS for delayed death inhibitors of the malarial parasite plastid, 48 hour incubation. Potency, µM (top dose mostly 28.7 µM), inactives show top-dose activity change, negative = inhibition, actives largely listed as inhibitors. P. falciparum luciferase growth in erythrocytes, 48 h. hit rate 5.9% among 310,000; further: potency means the concentration at half of the fitted maximal effect; on the % scale 0 is the no-effect control and ±100 the full control effect
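In quantitative HTS format, infected erythrocytes bearing luciferase-reporter parasites were treated for a single generation at 37 C. Luminescence after adding detection reagent served as the growth measure.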
LASV entry inh: qHTS for Inhibitors of binding or entry into cells for Lassa Virus | Lassa virus pseudotype entry inhibition, cell reporter | Potency, µM (series often up to 37.9 µM), for the others: at the top dose activity change, negative = inhibition, most hits filed as inhibitors | hit rate 1.2% among 300,000 | AID 540256, 2011; calls by dose curve; tested in HEK293 cells; further: potency means the concentration at half of the fitted maximal effect; on the % scale 0 is the no-effect control and ±100 the full control effect; nearly all actives have a fitted effect of over 50% in size
Shiga toxin inh: A qHTS for Small Molecule Inhibitors of Shiga Toxin; Vero cells, Shiga toxin protein synthesis inhibition reporter; inhibition, % at 38.7 µM; hit rate 9.2% among 290,000; in the data active means inhibition mostly above about 28%, no sharp cut-off; inactive means mostly below about 43%; further: 0% is about no effect
MARV entry inh: qHTS for inhibitors of binding or entry into cells for Marburg Virus. Marburg virus pseudotyped entry inhibition, cell reporter. Potency, µM (doses to about 37.8 µM), without a hit: at the top dose activity change, negative = inhibition, most hits filed as inhibitors. hit rate 1.8% among 300,000; calls by dose curve; tested in HEK293 cells; further: potency means the concentration at half of the fitted maximal effect; on the % scale 0 is the no-effect control and ±100 the full control effect
Cycloheximide cs: Cycloheximide Counterscreen for Small Molecule Inhibitors of Shiga Toxin; cell reporter, cycloheximide protein synthesis inhibition counterscreen; max response, %; hit rate 12% among 300,000; in the data active means max response mostly above about 13%, no sharp cut-off; inactive means mostly below about 14%; further: read at 38.3 µM for the half of the compounds with a filed dose; 0% is about no effect
* marks the source's active call; other numbers are inactive results; ? = inconclusive; · = no result shown; ! = not active in a repeat; [ ] = remark or other dose. Unless noted, the call rests on the fitted dose curve; in most records, active means well fitted inhibition curve with a large enough effect; inconclusive means small, poorly fitted or top-dose-only effect, or another doubt; inactive means no such curve, though single readings can be large or run the other way.

SMILES	Pf growth 96h	Pf growth 48h	LASV entry inh	Shiga toxin inh	MARV entry inh	Cycloheximide cs
Cc1cccc(C(=O)Nc2cccc(C(=O)N/N=C/c3ccccn3)c2)c1	2%	?	·	19	·	13*
COc1ccc(-c2cn[nH]c2-c2ccc(OCC(=O)NN)cc2O)cc1	?	?	·	-19	·	8
CN(C)/C=C(\C#N)C(=O)N/N=C/c1ccccc1	174%	207%	?	96	?	27*
Fc1ccc(CSc2nnc(-c3cccs3)o2)cc1	·	194%	?	101*	?	65*
Cc1ccccc1-c1ncc(CN2CCN(C3CCCC3)C(CCO)C2)cn1 (stereo not given)	2%	-4%	·	39	·	7
CCCCc1nnc(NC(=O)C2CC(=O)N(Cc3ccccc3)C2)s1 (stereo not given)	10µM*	?	·	-5	·	-3
COCC(C)n1c(-c2ccc3c(c2)NC(=O)CO3)csc1=Nc1ccc(OC(F)F)cc1 (stereo not given)	?	·	?	-23	?	9
O=C(CCCN1C(=O)/C(=C\c2cccs2)SC1=S)Nc1cc([N+](=O)[O-])ccc1O	-13%	1%	-15%	-7	0%	-3
CCOC(=O)c1nc2cc3n(c(CC(C)C)c-2c1C)CC(C)=C3C	3.3µM*	1.2µM*	-14%	-4	?	-3
O=C1C2C3C=CC(C3)C2C(=O)N1c1ccc(-c2nc3ccccc3o2)cc1 (stereo not given)	3%	165%	?	110	?	29*
Cc1ccc(NC(=O)C2COc3ccccc3O2)cc1 (stereo not given)	?	79%	·	105*	·	35*
O=C(CN(c1ccccn1)S(=O)(=O)c1ccc(F)cc1)Nc1ccccc1	-25%	22%	2%[46.1 µM]	1	?	-2
CCCCCCC1CC(=O)NC(=S)N1 (stereo not given)	4%	29%	·	-1	·	9
C#C[C@]1(O)CC[C@@H]2[C@H]3CCC4=CCCC[C@@H]4[C@@H]3CC[C@@]21C	-17%[12.8 µM]	-10%[12.8 µM]	·	·	·	·
CC(C)Cc1cc(C(=O)Nc2c(F)cc(F)cc2Br)no1	?	?	·	37*	·	21
CCCNC(=O)c1ccccc1NC(=O)C1=CSCCO1	15µM*	5%	·	-2	·	4
CCOC(=O)c1cc(-c2ccccc2)n(CC(=O)O)c1C	-7%	24%	14%	-2	5%	7
O=C(c1ccc(Cl)s1)N1CCc2ccccc21	·	170%	-4%	82*	?	36*
O=C1C=CC(O)(c2cc(=O)c3c(O)cc(O)cc3o2)C=C1	15µM*	9.3µM*	?	93*	?	45*
COc1ccccc1CNc1nc(=S)[nH]c2cc(OC)c(OC)cc12	1%	?	·	48*	·	23*
COc1ccc(-n2nc(C(=O)NCC(=O)N(C)Cc3ccccc3)c3ccccc3c2=O)cc1	8%	?	·	-6	-2%[46.1 µM]	-5
Cc1ccc(S(=O)(=O)N(C(=O)c2ccco2)c2cc3sc(=O)oc3c3ccccc23)cc1	12µM*	10µM*	?	-10	?	-5
COc1c(C=O)cc2c3c1CCCN3CCC2	?	-3%	3%	·	-3%	-4
COc1ccccc1C(=O)Nc1ccc(S(=O)(=O)N2CCOCC2)cc1	18%	-21%	-7%	11	-2%	-1
CCCN1C=CC(=C2C(=O)c3ccccc3C2=O)C=C1	6%	-94%	0.21µM*	-26	0.21µM*	-11
COc1ccc(N2CSC3=C(C#N)C(c4cccc(OC)c4OC)CC(=O)N3C2)cc1 (stereo not given)	?	·	·	-6	·	-3
CCN1CCN(C(=O)c2ccc(S(=O)(=O)Nc3ccccc3)cc2)CC1	44%	?	·	·	·	·
O=C(CSc1ccccc1)NC1CCCCCCC1	9%	69%	·	62*	·	40*
CN1CCN(S(=O)(=O)c2ccc(NC(=S)NC(=O)c3ccc(Cl)cc3)cc2)CC1	2.3µM*	4.7µM*	-7%	52	-60%	23*
O=C1c2cccnc2C(Nc2ccc(Br)cc2Br)N1Cc1cccs1 (stereo not given)	6.6µM*	?	·	-7	·	3
